Calls of active or inactive are those of the source. Rule for the calls: active = hit-call score of the fitted dose curve at least 0.9, where 1 is the maximum; inactive = score below 0.9.
These compounds were tested on Lipase C (LIPC), LIPC (gene 3990) (assay: LTEA_HepaRG_LIPC: Life Technologies and Expression Analysis (LTEA) Assay for Lipase C (LIPC) using HepaRG (AID 2283514)). Conditions: mRNA level, 48 h; actives raise or lower the signal.
Protocol: LTEA_HepaRG is a cell based, multiplexed-readout assay that uses HepaRG, a human liver cell line, with measurements taken at 48 hours after chemical dosing on a 96-well plate.LTEA_HepaRG_LIPC is one of 102 assay component(s) measured in the LTEA HepaRG cell culture assay. It is a marker of Steatosis.Data from the assay component LTEA_HepaRG_LIPC was analyzed into 1 endpoint. This assay endpoint, LTEA_HepaRG_LIPC, was analyzed with bidirectional fitting relative to DMSO as the negative control and baseline of activity. Using a type of inducible reporter, measures of mRNA induction for gain or loss-of-signal activity can be used to understand regulation of transcription factor activity. To generalize the intended target to other relatable targets, this assay endpoint is annotated to the esterase intended target family, where the subfamily is lipase.
A total of 1060 chemcials from the ToxCast library were tested in eight-point concentration-response experiments. Cell culture and cytotoxicity assays were conducted at Thermo Fisher Scientific's Custom Services facility (Madison, WI). A single lot of human HepaRG cells (Thermo Fisher Scientific, Frederick, MD) was used for the cell culture experiments. 96-well format collagen type I coated plates of human HepaRG cells were prepared using established methods. Briefly, cryopreserved HepaRG cells were thawed, plated at a density of approximately 100,000 cells/well in HepaRG Thaw, Plate, and General Purpose media (HPRG770, Thermo Fisher Scientific), and incubated for 48 hours. 0.5% DMSO was selected as vehicle control to balance the requisite need of DMSO in HepaRG cultures to maintain differentiation (for example, baseline metabolism, proportions of hepatocytes vs. cholangiocytes), while enabling further hepatic receptor pathway activation (for example, PXR and CAR) in response to chemical exposure. 48 hours after plating, the culture medium was replaced with HepaRG Serum-Free Incudtion Media. Cells were exposed to each test chemical in duplicate and maintained in CO2 incubators for another 48 hours. Chemical plates were thawed to room temperature and 200x concentrations of treatment groups were prepared. 8-point conentration-reponse curves were made with the highest exposure at 100 uM, followed by half-log dilutions, all in 0.5% DMSO. Each test plate contained variouse controls, induction positive controls (1mM phenobarbital), cytotoxicity positive controls ([…] aflatoxin B1), vehicle controls (0.5% DMSO), and total lysis controls (0.5% DMSO). Cell morphology images were taken using an Essen IncuCyte FLR automated microscope, with six 96-well plates imaged in about 24 minutes. Images were captured and exported and JPEG files. Spent culture media was transfered to black-well plates for the LDH assay, and remaining media was sorted at -80 C for later use. Cells were treated with RLT buffer and frozen until shipped for gene expression analysis. Total RNA was isolated from the cell suspension in 75 uL of Buffer RLT (Qiagen, Germantown, MD 20874) by Quintiles/Expression Analysis (Durham, NC) using a custom isolation procedure. Total RNA from each plate well was transferred to a preamplification plate. Fluidigm's 96.96 Dynamic ArrayTM (Fluidigm, Amsterdam, the Netherlands) technology was used for gene expression analyses by quantitative reverse transcription polymerase chain reaction (qRT-PCR, performed by Quintiles/Expression Analysis, Durham, NC)89. Standard TaqManTM Assays (Applied Biosystems/ThermoFisher Scientific, Foster City, CA) were used to assess the expression of 93 genes selected based on their selectivity and sensitivity to important hepatic receptors known to be modulated by environmental chemicals; importance in human hepatocyte functionality; and hepatotoxicity. […]

Compound	AC50	outcome
S=C([S-])NCCNC(=S)[S-].[Mn+2]	7.28 µM (active)	–
CCCOC(=O)NCCCN(C)C	–	inactive
CCOC(=O)C(C)Oc1ccc(Oc2cnc3cc(Cl)ccc3n2)cc1 (stereo not given)	–	inactive
CCOC(=O)NCCOc1ccc(Oc2ccccc2)cc1	89 µM (active)	–
CCCCC(CC)CN1C(=O)C2C3C=CC(C3)C2C1=O (stereo not given)	88.2 µM (active)	–
CCCCCCC(C)OC(=O)COc1nc(F)c(Cl)c(N)c1Cl (stereo not given)	–	inactive
c1ccc(Nc2ccccc2)cc1	–	inactive
CCSC(=O)N(CC(C)C)CC(C)C	–	inactive
CCN(CC)C(=O)c1cccc(C)c1	–	inactive
C#C[C@]1(O)CC[C@H]2[C@@H]3CCC4=CC(=O)CC[C@@H]4[C@H]3CC[C@@]21CC	–	inactive
OB(O)O	–	inactive
O=C(O)c1ccccc1	–	inactive
O=C(O)C1(C(=O)Nc2ccc(Cl)cc2Cl)CC1	76.2 µM (active)	–
CCNc1nc(N)nc(Cl)n1	–	inactive
CC(=O)[C@H]1CC[C@H]2[C@@H]3CCC4=CC(=O)CC[C@]4(C)[C@H]3CC[C@]12C	34.6 µM (active)	–
C[C@]12CC[C@@H]3c4ccc(O)cc4C[C@@H](CCCCCCCCCS(=O)CCCC(F)(F)C(F)(F)F)[C@H]3[C@@H]1CC[C@@H]2O (stereo not given in full)	50 µM (active)	–
O=C(c1ccc(O)cc1O)c1ccc(O)cc1O	–	inactive
CC(=O)S[C@@H]1CC2=CC(=O)CC[C@]2(C)[C@H]2CC[C@@]3(C)[C@@H](CC[C@@]34CCC(=O)O4)[C@H]12	50 µM (active)	–
C[C@]12C[C@H](O)[C@H]3[C@@H](CCC4=CC(=O)CC[C@@]43C)[C@@H]1CC[C@@H]2C(=O)CO	–	inactive
O=C(Nc1ccc([N+](=O)[O-])cc1Cl)c1cc(Cl)ccc1O	4.31 µM (active)	–

Compound	AC50	outcome
CCC(C)OC(=O)N1CCCCC1CCO (stereo not given)	–	inactive
CCOC(=O)COc1cc(-n2ncc(C(F)(F)F)c(C)c2=O)c(F)cc1Cl	–	inactive
Cc1nn(C)c(Oc2ccccc2)c1C=NOCc1ccc(C(=O)OC(C)(C)C)cc1	24.2 µM (active)	–
c1ccc2[nH]c(-c3cscn3)nc2c1	–	inactive
CCCCC(CC)COC(=O)c1ccccc1C(=O)O (stereo not given)	–	inactive
COc1c(Cl)ccc(Cl)c1C(=O)O	–	inactive
CSC(=O)c1cccc2nnsc12	–	inactive
C=CCOC(Cn1ccnc1)c1ccc(Cl)cc1Cl (stereo not given)	33 µM (active)	–
CCOC(=O)c1ccc(O)cc1	–	inactive
CC(C)CCCCCCc1ccc(O)cc1	–	inactive
COC(=O)c1ccc(I)cc1S(=O)(=O)NC(=O)Nc1nc(C)nc(OC)n1	–	inactive
N[C@@H](Cc1cc(I)c(Oc2ccc(O)c(I)c2)c(I)c1)C(=O)O	72.3 µM (active)	–
Oc1ccc(C(c2ccc(O)cc2)C(Cl)(Cl)Cl)cc1	78.8 µM (active)	–
CCCCCOC(=O)COc1cc(N2C(=O)C3=C(CCCC3)C2=O)c(F)cc1Cl	–	inactive
CC1(C)C(C=C(Cl)Cl)C1C(=O)OCc1cccc(Oc2ccccc2)c1 (stereo not given)	–	inactive
N#CSCSc1nc2ccccc2s1	–	inactive
O=C(c1ccccc1)C1CCCCC1	–	inactive
COCCO	–	inactive
CC(C)(C)[C@@H](O)[C@@H](Cc1ccc(Cl)cc1)n1cncn1	–	inactive
CCCCOC(=O)C(C)Oc1ccc(Oc2ccc(C(F)(F)F)cn2)cc1 (stereo not given)	–	inactive

Reference: PubChem BioAssay (EPA / NIEHS)
